# Where “and” joins values, the source holds several entries; their conditions need not be identical. Equal values may be shown once. Records with an inconclusive call do not appear. Where a call stands in place of a potency, no number is given. Some compounds were tested as several samples or in several runs, with calls that do not always agree. Calls of active or inactive are those of the source. Unless noted, calls come from the whole dose curve; as a rule, active = well fitted curve in the direction sought with a large enough effect; inconclusive = small, poorly fitted or top-dose-only effect, or another doubt; inactive = no such curve, though single readings can be large; an effect the other way counts as inactive or inconclusive.
# Assays:
# [1] = NS1 protein of Zika virus - qHTS assay to identify small molecule inhibitors in human HEK 293 cells (AID 1347053); note: nearly all actives have a fitted effect of over 55% in size; note: potency is the fitted concentration of half-maximal effect
# Method in brief: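 In this cell-based screen, HEK 293 cultures received compound for one hour before Zika MR766 at MOI = 0.5. NS1 was quantified 24 hours later by TR-FRET, normalized to virus-free wells and infected wells.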
# [2] = target: Parathyroid hormone/parathyroid hormone-related peptide receptor (Homo sapiens) (UniProt Q03431); test: qHTS for PTHR1 Agonists: Optimization Screen against the NCGC LOPAC library (AID 1347079);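 note: GloSensor cAMP luminescence in HEK-293 GP2 cells expressing human PTHR1 with IBMX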
# Method in brief: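 Signal increase flags agonism. GP2 cells, derived from HEK-293, express human PTHR1 and a GloSensor cAMP construct.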
# [3] = qHTS of pediatric cancer cell lines to identify multiple opportunities for drug repurposing: Primary screen for TC32 cells (AID 1347089); note: nearly all actives have a fitted effect of over 60% in size; note: potency is the fitted concentration of half-maximal effect
# Method in brief: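 TC32 cells, 500-1,000/well in growth medium, compound-treated 48 h at 37 °C; viability from CellTiter-Glo luminescence. Primary screen: MIPE 11-point (0.78 nM–46 µM final), NPC 8-point (0.59 nM–46 µM final); confirmatory at 11-point dilutions.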
# [4] = qHTS of pediatric cancer cell lines to identify multiple opportunities for drug repurposing: Primary screen for DAOY cells (AID 1347090); note: series mostly up to about 46 µM; nearly all actives have a fitted effect of over 55% in size
# Method in brief: (§1)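 Cell viability, CellTiter-Glo luminescence; 500-1,000 cells/well, 8- or 11-point titration, 48 h compound exposure at 37 degrees C, 5% CO2. Controls: DMSO neutral, bortezomib 2.3 µM final as positive.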
# [5] = qHTS of pediatric cancer cell lines to identify multiple opportunities for drug repurposing: Primary screen for SJ-GBM2 cells (AID 1347091); note: potency is the fitted concentration of half-maximal effect
# Method in brief: as §1
# [6] = qHTS of pediatric cancer cell lines to identify multiple opportunities for drug repurposing: Primary screen for A673 cells (AID 1347092); note: nearly all actives have a fitted effect of over 45% in size; note: potency is the fitted concentration of half-maximal effect
# Method in brief: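 A673 cells (500-1,000 cells/well) were treated 48 hours at 37 degrees C with compounds at 11-point (0.78 nM to 46 µM) or 8-point (0.59 nM to 46 µM) dilutions. Viability read by CellTiter-Glo luminescence; concentration-response curves fitted.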
# [7] = qHTS of pediatric cancer cell lines to identify multiple opportunities for drug repurposing: Primary screen for SK-N-MC cells (AID 1347093); note: potency is the fitted concentration of half-maximal effect; for activity change, negative = cytotoxic: series mostly up to about 46 µM
# Method in brief: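 Metabolically active cells were quantified by ATP-dependent luminescence (CellTiter-Glo, 15 min at room temperature) following 48 h treatment. Cells had been plated at 500-1,000 per well and settled for 5 h beforehand.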
# [8] = qHTS of pediatric cancer cell lines to identify multiple opportunities for drug repurposing: Primary screen for BT-37 cells (AID 1347094); note: potency is the fitted concentration of half-maximal effect; for activity change, negative = cytotoxic: series mostly up to about 57 µM
# Method in brief: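 ATP-based luminescence (CellTiter-Glo) quantifies viability after a 48-hour exposure. Compounds are dosed across 8 or 11 final concentrations; DMSO and 2.3 µM bortezomib serve as controls.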
# [9] = target: T1, Tyrosine-protein phosphatase non-receptor type substrate 1 (Homo sapiens) + Leukocyte surface antigen CD47 (Homo sapiens) (UniProt P78324+Q08722); test: CD47-SIRPalpha protein protein interaction - LANCE assay qHTS validation (AID 1347057; active = well fitted curve in the direction sought with a large enough effect in the signal ratio, with a control signal flat, not every such curve was filed as active; the % refers to the signal ratio; note: series mostly up to about 38 µM)
# Method in brief: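 Inhibition of soluble CD47/SIRPalpha ectodomain association by titrated compounds, measured as 665/615 nm time-resolved FRET ratio after sequential 30 min room-temperature incubations.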
# [10] = target: T1, Tyrosine-protein phosphatase non-receptor type substrate 1 (Homo sapiens) + Leukocyte surface antigen CD47 (Homo sapiens); test: CD47-SIRPalpha protein protein interaction - Alpha assay qHTS validation (AID 1347059);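 note: bead proximity luminescence from CD47 binding SIRPalpha after compound preincubation with SIRPalpha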
# Method in brief: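 AlphaScreen signal between CD47-His (12.5 nM) and biotin-SIRPalpha (25 nM) soluble extracellular domains, bead-captured via Ni-NTA and streptavidin. Compounds, in 7-point titrations, met SIRPalpha 30 min before CD47; PBS pH 7.4 with 0.05% IGEPAL.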
# Chain of Parathyroid hormone/parathyroid hormone-related peptide receptor (Homo sapiens) (Q03431 whole entry, looked up): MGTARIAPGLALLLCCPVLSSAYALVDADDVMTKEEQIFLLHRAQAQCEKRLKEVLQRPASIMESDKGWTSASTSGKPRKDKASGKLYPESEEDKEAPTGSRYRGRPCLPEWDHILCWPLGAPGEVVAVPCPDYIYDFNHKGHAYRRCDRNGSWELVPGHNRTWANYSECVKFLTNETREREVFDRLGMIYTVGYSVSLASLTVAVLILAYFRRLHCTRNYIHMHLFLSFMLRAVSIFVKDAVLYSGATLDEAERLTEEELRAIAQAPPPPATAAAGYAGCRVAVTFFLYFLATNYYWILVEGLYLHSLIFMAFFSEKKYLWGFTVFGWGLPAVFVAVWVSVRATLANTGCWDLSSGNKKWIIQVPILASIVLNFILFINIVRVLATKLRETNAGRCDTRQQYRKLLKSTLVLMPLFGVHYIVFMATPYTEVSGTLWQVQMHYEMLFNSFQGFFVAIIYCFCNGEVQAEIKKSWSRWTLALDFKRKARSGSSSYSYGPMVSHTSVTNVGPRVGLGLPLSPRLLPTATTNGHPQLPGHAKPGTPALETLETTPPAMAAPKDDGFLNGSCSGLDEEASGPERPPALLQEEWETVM
# T1 sequence (P78324 whole entry, looked up, the tested form may be a part): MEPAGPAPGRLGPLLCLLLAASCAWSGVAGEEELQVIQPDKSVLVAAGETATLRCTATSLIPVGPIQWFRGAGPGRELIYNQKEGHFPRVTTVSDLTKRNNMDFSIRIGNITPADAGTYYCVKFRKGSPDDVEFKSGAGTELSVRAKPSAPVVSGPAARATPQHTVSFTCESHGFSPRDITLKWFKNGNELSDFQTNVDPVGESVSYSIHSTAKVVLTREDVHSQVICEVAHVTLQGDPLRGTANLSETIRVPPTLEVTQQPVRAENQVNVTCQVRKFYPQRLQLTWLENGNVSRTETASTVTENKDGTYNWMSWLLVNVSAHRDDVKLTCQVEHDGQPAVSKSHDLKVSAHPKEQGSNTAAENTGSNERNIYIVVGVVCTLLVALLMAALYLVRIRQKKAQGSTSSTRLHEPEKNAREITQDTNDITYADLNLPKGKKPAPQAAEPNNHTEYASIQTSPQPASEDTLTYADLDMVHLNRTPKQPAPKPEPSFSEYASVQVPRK
# T1 sequence (Q08722 whole entry, looked up, the tested form may be a part): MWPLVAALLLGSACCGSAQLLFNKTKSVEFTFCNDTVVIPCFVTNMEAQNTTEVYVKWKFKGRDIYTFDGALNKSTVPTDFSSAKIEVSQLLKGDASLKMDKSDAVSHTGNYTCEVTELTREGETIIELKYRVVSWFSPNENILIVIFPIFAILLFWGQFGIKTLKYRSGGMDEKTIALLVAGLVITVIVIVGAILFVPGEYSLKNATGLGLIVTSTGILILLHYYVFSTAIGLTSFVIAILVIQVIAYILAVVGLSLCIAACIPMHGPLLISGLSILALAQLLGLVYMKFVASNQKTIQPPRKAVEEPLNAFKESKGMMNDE
Structure (SMILES),Potency [1],outcome [2],Potency [3],Potency [4],Potency [5],Potency [6],Potency [7],Potency [8],outcome [9],Potency [10],"activity change, negative = cytotoxic [5]","activity change, negative = cytotoxic [6]","activity change, negative = cytotoxic [7]","activity change, negative = cytotoxic [8]"
Nc1ccn([C@@H]2O[C@H](CO)[C@@H](O)C2O)c(=O)n1 (stereo partly specified),inactive,inactive,inactive,inactive,inactive,inactive,inactive,inactive,–,–,–,–,–,–
O=C(NCC1CCCCN1)c1cc(OCC(F)(F)F)ccc1OCC(F)(F)F (stereo unspecified),inactive,–,inactive,–,–,–,–,–,–,–,–,–,–,–
CN(C)CCCC1(c2ccc(F)cc2)OCc2cc(C#N)ccc21 (stereo unspecified),inactive,inactive,inactive,–,inactive,29.6 µM (active),11.8 µM (active),–,inactive,inactive,–,–,–,–
CCN(CCO)CCCC(C)Nc1ccnc2cc(Cl)ccc12 (stereo unspecified),inactive,–,inactive,inactive,–,2.35 µM (active),2.96 µM (active),3.85 µM (active),–,–,13.4% [at 4.84 µM] (inactive),4.16% [at 4.84 µM] (inactive),-1.47% [at 4.84 µM] (inactive),5.71% [at 6.03 µM] (inactive)
Clc1ccc2c(N3CCN(CCCN4CCN(c5ccnc6cc(Cl)ccc56)CC4)CC3)ccnc2c1,inactive,–,inactive,inactive,inactive,inactive,inactive,inactive,inactive,inactive,–,–,–,–
Clc1ccc(C(Cn2ccnc2)OCc2c(Cl)cccc2Cl)c(Cl)c1 (stereo unspecified),inactive and 14.8 µM (active),–,inactive,inactive,inactive,21.1 µM (active) and 18.7 µM (active),–,–,–,–,–,–,–,–
O=C(c1ccccc1)c1ccc2n1CCC2C(=O)O (stereo unspecified),inactive,inactive,inactive,–,inactive,–,–,inactive,inactive,inactive,–,–,–,–
CC(=O)O[C@H]1C(=O)[C@@]2(C)C([C@H](OC(=O)c3ccccc3)[C@]3(O)C[C@H](OC(=O)[C@H](O)[C@@H](NC(=O)c4ccccc4)c4ccccc4)C(C)=C1C3(C)C)[C@]1(OC(C)=O)CO[C@@H]1C[C@@H]2O (stereo partly specified),0.0066 µM (active),inactive,0.0017 µM (active),–,–,0.001 µM (active),0.001 µM (active),–,–,–,–,–,–,–
CCCCCCCCOc1ccccc1C(=O)Nc1ccc(C(=O)OCC[N+](C)(CC)CC)cc1,inactive,–,inactive,–,–,–,–,–,–,–,–,–,–,–
CCOC(=O)C(C)Oc1cccc2c(=O)n(CC(=O)Nc3ccc4c(c3)OCCO4)ccc12 (stereo unspecified),inactive,inactive,inactive,–,inactive,7.43 µM (active),–,inactive,inactive,inactive,–,–,–,–
CC1(C)NC(=O)N(c2ccc([N+](=O)[O-])c(C(F)(F)F)c2)C1=O,inactive,inactive,inactive,inactive,inactive,inactive,inactive,inactive,inactive,inactive,–,–,–,–
CN(C)[C@@H](CCOc1cccc2ccccc12)c1ccccc1,inactive,–,inactive,inactive,inactive,inactive,23.5 µM (active),–,–,–,–,–,–,–
NNc1nncc2ccccc12,inactive,inactive,inactive,inactive,inactive,inactive,inactive,inactive,–,–,–,–,–,–
Cc1cc(O)c2c(c1)C(=O)c1cc(O)cc(O)c1C2=O,inactive,inactive,inactive,–,inactive,inactive,–,inactive,inactive,inactive,–,–,–,–
CC(=O)N1CCN(c2ccc(OC[C@H]3CO[C@](Cn4ccnc4)(c4ccc(Cl)cc4Cl)O3)cc2)CC1,inactive,inactive,inactive,–,–,–,23.5 µM (active),–,inactive,–,–,–,–,–
c1cnc2cc3c(cc2n1)C1CNCC3C1,inactive,–,inactive,inactive,inactive,inactive,4.69 µM (active),inactive,inactive,inactive,–,–,–,–
O=C1NC(=O)C(c2ccccc2[N+](=O)[O-])=C1Nc1ccc(O)c(Cl)c1,inactive,inactive,inactive,inactive,–,5.9 µM (active),0.118 µM (active),inactive,inactive,inactive,–,–,–,–
Cc1cccc(-c2[nH]ncc2-c2ccc3ncccc3n2)n1,inactive,–,inactive,inactive,inactive,inactive,inactive,–,inactive,inactive,–,–,–,–
O=c1cc(N2CCOCC2)oc2c(-c3ccccc3)cccc12,inactive,inactive,–,–,16.6 µM (active),–,9.35 µM (active),–,inactive,inactive,–,–,–,–
COCCCOc1ccnc(CS(=O)c2nc3ccccc3[nH]2)c1C (stereo unspecified),inactive,–,inactive,inactive,inactive,inactive,inactive,inactive,–,–,–,–,–,–
COc1c(O)cc2c(c1O)[C@@H]1O[C@H](CO)[C@@H](O)[C@H](O)[C@H]1OC2=O,inactive,–,inactive,inactive,inactive,inactive,inactive,inactive,–,–,–,–,–,–
Cc1ncc([N+](=O)[O-])n1CC(C)O (stereo unspecified),inactive,–,inactive,inactive,inactive,inactive,inactive,inactive,–,–,–,–,–,–
CN(c1nccc(=O)[nH]1)C1CCN(c2nc3ccccc3n2Cc2ccc(F)cc2)CC1,inactive,–,inactive,inactive,inactive,inactive,2.64 µM (active),inactive,–,–,–,–,–,–

# Source: PubChem BioAssay (NCATS)
